Data taken from PubChem BioAssay (NCATS).
“And” between values parts separate entries of the source, which are not always exact repeats. Identical values can stand only once. Records with an inconclusive call do not appear. Where a call stands in place of a potency, no number is given. The source made the active and inactive calls. Unless noted, calls follow the shape of the dose curve; as a rule, active = well fitted curve in the direction sought with a large enough effect; inconclusive = small, poorly fitted or top-dose-only effect, or another doubt; inactive = no such curve, though single readings can be large; an effect the other way counts as inactive or inconclusive.

How the values were obtained:
[1] = target: Calcium and integrin-binding protein 1 (Homo sapiens) (UniProt Q99828); assay: Primary qHTS for Identification of Calcium Integrin Binding Protein 1 (CIB1) Competitor (AID 1508620);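 also: GST tagged CIB1 binding a fluorescein labelled alphaIIb integrin peptide tracer; top concentration of the series differs between compounds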
In short: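 Fluorescence polarization competition: GST-tagged CIB1 (1 uM final) preincubated with compound 15 min at room temperature, then FITC-labelled alphaIIb peptide (100 nM final) added. After 15 min at room temperature, polarization read at Ex 480/Em 540.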

[2] = Primary qHTS for inhibitors of nuclear receptor binding SET domain protein 2 (NSD2) in an isogenic RCH-ACV NSD2 p.E1099K mutant (9B) (AID 1645876); also: nearly all actives have a fitted effect of over 70% in size; also: potency is read from the fitted curve at half-maximal effect
[3] = Primary qHTS for inhibitors of nuclear receptor binding SET domain protein 2 (NSD2) in an RCH-ACV wild type WT cells (2C) (AID 1645877); also: nearly all actives have a fitted effect of over 70% in size; also: potency is read from the fitted curve at half-maximal effect
[4] = Primary qHTS for small molecule stabilizers of the endoplasmic reticulum resident proteome: Secreted ER Calcium Modulated Protein (SERCaMP) assay (AID 1508630)
In short: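 GLuc-SERCaMP-expressing SH-SY5Y cells, pretreated 16 h with compound, are challenged with thapsigargin to empty ER calcium stores; after 4 h, coelenterazine is added directly to the medium and luminescence is imaged.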

[5] = target: Cytochrome P450 2D6 (Homo sapiens) (UniProt P10635); assay: Cytochrome P450 family 2 subfamily D member 6 (CYP2D6) small molecule antagonists: luciferase biochemical (cell-free) qHTS assay (AID 1645840; active = well fitted curve in the direction sought with a large enough effect in the repeat runs; an effect the other way counts as inactive or inconclusive; also: nearly all actives have a fitted effect of over 55% in size; also: potency is read from the fitted curve at half-maximal effect)
In short: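 P450-Glo luminescent screen: recombinant CYP2D6 enzyme–proluciferin substrate mix preincubated with compound 10 min at room temperature, then NADPH regeneration added for 1 h at room temperature. Detection reagent added for 20 min; luciferin light read as relative luminescence units.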

[6] = target: Cytochrome P450 2C9 (Homo sapiens) (UniProt P11712); assay: Cytochrome P450 family 2 subfamily C member 9 (CYP2C9) small molecule antagonists: luciferase biochemical (cell-free) qHTS assay (AID 1645842; active = well fitted curve in the direction sought with a large enough effect in the repeat runs; an effect the other way counts as inactive or inconclusive; also: nearly all actives have a fitted effect of over 55% in size; also: potency is read from the fitted curve at half-maximal effect)
In short: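 Luminescence, after 20 min with luciferin detection reagent, reflected CYP2C9 turnover during a 1 h NADPH-driven reaction at 37C. Enzyme-substrate mix contained 0.4% bovine serum albumin and was preincubated with compound 10 min at room temperature.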

[7] = target: N-terminal Xaa-Pro-Lys N-methyltransferase 1 (Homo sapiens) (UniProt Q9BV86); assay: Confirmatory qHTS for Inhibitors of N-terminal methyltransferase 1 (NTMT1): MTaseGlo Assay (AID 1645874); also: potency is read from the fitted curve at half-maximal effect; nearly all actives have a fitted effect of over 65% in size
In short: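 Preincubation of NTMT1 (125 nM) plus SAM (100 uM) with test compounds lasted 15 min; methylation of 1 uM SPKRIA then proceeded 30 min in the dark at room temperature. Luciferase signal reported SAH produced.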

Sequence of Cytochrome P450 2C9 (Homo sapiens) (P11712 whole entry, looked up): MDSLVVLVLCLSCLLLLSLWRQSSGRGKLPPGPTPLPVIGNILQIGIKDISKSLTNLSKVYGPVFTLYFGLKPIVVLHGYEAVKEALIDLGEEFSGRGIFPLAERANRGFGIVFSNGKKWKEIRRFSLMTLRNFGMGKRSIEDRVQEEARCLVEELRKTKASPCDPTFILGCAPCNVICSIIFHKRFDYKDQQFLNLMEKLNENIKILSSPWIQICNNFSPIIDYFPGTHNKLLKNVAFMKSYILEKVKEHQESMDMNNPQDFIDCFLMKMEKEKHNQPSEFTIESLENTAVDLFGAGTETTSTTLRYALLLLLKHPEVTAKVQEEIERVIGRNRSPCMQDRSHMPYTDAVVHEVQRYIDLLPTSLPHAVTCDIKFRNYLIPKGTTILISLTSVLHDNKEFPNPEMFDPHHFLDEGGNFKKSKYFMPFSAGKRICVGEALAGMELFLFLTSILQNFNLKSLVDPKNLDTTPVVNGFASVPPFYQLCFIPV
Sequence of Cytochrome P450 2D6 (Homo sapiens) (P10635 whole entry, looked up): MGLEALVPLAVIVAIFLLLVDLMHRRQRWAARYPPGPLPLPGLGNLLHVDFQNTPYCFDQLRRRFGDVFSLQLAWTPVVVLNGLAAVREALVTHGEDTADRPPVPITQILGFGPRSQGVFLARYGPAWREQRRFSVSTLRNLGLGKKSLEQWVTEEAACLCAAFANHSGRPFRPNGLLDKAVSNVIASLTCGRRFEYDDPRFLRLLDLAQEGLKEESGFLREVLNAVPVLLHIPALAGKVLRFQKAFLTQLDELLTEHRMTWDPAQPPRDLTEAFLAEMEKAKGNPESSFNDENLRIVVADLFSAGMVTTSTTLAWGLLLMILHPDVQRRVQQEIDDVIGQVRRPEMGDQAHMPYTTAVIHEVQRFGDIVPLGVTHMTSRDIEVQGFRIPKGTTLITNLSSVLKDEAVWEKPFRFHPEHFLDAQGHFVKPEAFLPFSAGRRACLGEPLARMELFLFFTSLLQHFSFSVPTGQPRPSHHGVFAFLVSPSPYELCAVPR
Sequence of Calcium and integrin-binding protein 1 (Homo sapiens) (Q99828 whole entry, looked up): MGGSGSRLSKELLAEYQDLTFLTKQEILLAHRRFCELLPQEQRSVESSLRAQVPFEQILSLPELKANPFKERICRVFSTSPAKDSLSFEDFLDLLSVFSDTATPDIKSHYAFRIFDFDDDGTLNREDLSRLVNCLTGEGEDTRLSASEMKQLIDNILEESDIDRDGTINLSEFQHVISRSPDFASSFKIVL
Sequence of N-terminal Xaa-Pro-Lys N-methyltransferase 1 (Homo sapiens) (Q9BV86 whole entry, looked up): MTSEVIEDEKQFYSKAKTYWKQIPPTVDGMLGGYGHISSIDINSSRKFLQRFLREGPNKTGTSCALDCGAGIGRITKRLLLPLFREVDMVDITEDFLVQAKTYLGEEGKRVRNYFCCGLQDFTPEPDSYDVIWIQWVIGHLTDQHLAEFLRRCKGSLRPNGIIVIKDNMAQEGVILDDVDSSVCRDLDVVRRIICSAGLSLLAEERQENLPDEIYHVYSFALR

In the case of `CN(C)N=Nc1nc[nH]c1C(N)=O`, the Potency [1] is reported as “inactive”, the Potency [2] is reported as 2.95 µM (active) and the Potency [3] is reported as 3.72 µM (active).
For `C[C@H](CCC(=O)O)[C@H]1CC[C@H]2[C@H]3[C@@H](CC[C@]12C)[C@@]1(C)CC[C@@H](O)C[C@H]1C[C@@H]3O`, the Potency [4] was “inactive”.
In the case of `O=S(=O)(O)c1ccc2cc(N=Nc3cc(S(=O)(=O)O)c4cccnc4c3O)ccc2c1`, the Potency [4] is reported as “inactive”, the Potency [5] is reported as “inactive” and the Potency [6] is reported as “inactive”. For the same compound, the Potency [2] was “inactive” and the Potency [3] was “inactive”.
With `CN(C)CCCNC(=O)c1ccc(-c2cc(O)c3ncccc3c2)cc1` the Potency [2] was 9.2 µM (active) and 10.5 µM (active) and the Potency [3] was 10.3 µM (active) and 9.34 µM (active).
For `CN[C@@H]1[C@@H](O)[C@@H](O[C@@H]2[C@@H](O)[C@H](O[C@H]3O[C@H](CN)[C@@H](O)[C@H](O)[C@@H]3O)[C@@H](N)C[C@@H]2NC(=O)[C@@H](O)CN)OC[C@]1(C)O`, the Potency [4] was “inactive”.
In the case of `CC1(C)CC(=O)c2c(C(F)(F)F)nn(-c3ccc(C(N)=O)c(NC4CCC(O)CC4)c3)c2C1` (configuration not stated), the Potency [6] is reported as 6.01 µM (active), the Potency [2] is reported as 57.8 nM (active) and 83.3 nM (active) and the Potency [3] is reported as 57.8 nM (active) and 83.3 nM (active).
For `C[C@]12CC[C@@H]3c4ccc(O)cc4CC[C@H]3[C@H]1[C@@H](O)[C@@H](O)[C@H]2O`, the Potency [4] was “inactive” and the Potency [3] was “inactive”.
For `CC1=C[C@@H]2[C@@H]([C@@H](O)C[C@@]3(C)[C@H]2C[C@@H](C)[C@]3(O)C(=O)CO)[C@@]2(C)Cc3cnn(-c4ccccc4)c3C=C12`, the Potency [4] was “inactive”, the Potency [2] was 3.32 µM (active) and the Potency [3] was 0.0026 µM (active).
With `CCCCn1c(=O)n(Cc2ccccc2F)c(=O)c2[nH]c(Cc3ccc(NC(C)=O)cc3)nc21` the Potency [4] was “inactive”, the Potency [6] was 6.01 µM (active) and the Potency [2] was “inactive”.
In the case of `O=C1NC(=O)C(c2cnc3ccccn23)=C1c1cn2c3c(cccc13)CN(C(=O)N1CCOCC1)CC2`, the Potency [4] is reported as “inactive”, the Potency [2] is reported as 0.0148 µM (active) and the Potency [3] is reported as 0.0148 µM (active).
For `O=C(Nc1ccc(OC(F)(F)F)cc1)c1sccc1NCc1ccnc2ccccc12`, the Potency [4] was “inactive”, the Potency [5] was 16.9 µM (active) and the Potency [6] was 7.56 µM (active). The Potency [2] was 16.6 µM (active) and 14.6 µM (active) and the Potency [3] was 18.6 µM (active).
With `C[C@H]1COC2=C1C(=O)C(=O)c1c2ccc2c1CCCC2(C)C` the Potency [4] was “inactive” and the Potency [6] was 19 µM (active).
For `Cc1ccc(NC(=O)c2ccc(CN3CCN(C)CC3)cc2)cc1Nc1nc(-c2cccnc2)cs1`, the Potency [4] was “inactive”, the Potency [2] was 14.6 µM (active) and 14.8 µM (active) and the Potency [3] was 18.4 µM (active) and 14.8 µM (active).
In the case of `c1ccc(-c2oc3ncnc(NC[C@@H]4CCCO4)c3c2-c2ccccc2)cc1`, the Potency [4] is reported as “inactive”, the Potency [6] is reported as 7.56 µM (active) and the Potency [7] is reported as 8.91 µM (active). For the same compound, the Potency [2] was “inactive”.
For `COc1cc2nccc(Oc3ccc(NC(=O)Nc4ccc(F)cc4F)c(F)c3)c2cc1OC`, the Potency [3] was 2.35 µM (active).
For `CCC[C@H](Nc1nc(-c2ccc(NC(=O)NCC)c(OC)c2)ncc1C)c1cccnc1`, the Potency [4] was “inactive”, the Potency [2] was 0.0263 µM (active) and the Potency [3] was 0.0372 µM (active).
In the case of `CC(C)(CO)[C@@H](O)C(=O)NCCC(=O)O`, the Potency [2] is reported as “inactive”.
With `Cc1nc(C(=O)NCC(=O)O)c(O)c2ccc(Oc3ccccc3)cc12` the Potency [5] was “inactive”, the Potency [6] was “inactive” and the Potency [2] was “inactive”.
With `O=C(CO)N1CCC(c2[nH]nc(-c3ccc(Cl)cc3)c2-c2ccncn2)CC1` the Potency [4] was “inactive”, the Potency [6] was 6.74 µM (active) and the Potency [2] was “inactive”.
For `C=CC(=O)Nc1cccc(Sc2nc(Nc3ccc(N4CCN(C)CC4)cc3)ncc2Cl)c1`, the Potency [4] was “inactive” and the Potency [2] was 2.9 µM (active) and 2.95 µM (active).
In the case of `O=[N+]([O-])c1ccc(Nc2ccccc2-c2ccccc2)c2nonc12`, the Potency [2] is reported as 20.9 µM (active) and the Potency [3] is reported as 20.9 µM (active).
With `CC(C)(O)CC(=O)NCCn1ccc2ncnc(Nc3ccc(Oc4cccc(C(F)(F)F)c4)c(Cl)c3)c21` the Potency [4] was “inactive”, the Potency [6] was 5.35 µM (active) and the Potency [2] was 20.5 µM (active) and 11.8 µM (active).
For `C[C@@H](N)c1ccc(C(=O)Nc2ccnc3[nH]ccc23)cc1`, the Potency [6] was “inactive”, the Potency [2] was 9.34 µM (active) and the Potency [3] was 4.17 µM (active).
In the case of `CC(=O)Nc1cccc(-n2c(=O)n(C3CC3)c(=O)c3c(Nc4ccc(I)cc4F)n(C)c(=O)c(C)c32)c1`, the Potency [4] is reported as “inactive” and the Potency [2] is reported as “inactive”.
With `c1ccc(CNc2nc(N3CCOc4ccccc43)nc3c2CCCC3)cc1` the Potency [6] was 1.9 µM (active).
In the case of `Cc1ccc(S(=O)(=O)OCC(=O)Nc2ccc(C(=O)O)c(O)c2)cc1`, the Potency [4] is reported as “inactive”, the Potency [2] is reported as “inactive” and the Potency [3] is reported as “inactive”.
In the case of `CCOC(=O)[C@@H](N)CCC(=O)N[C@@H](CSCc1ccccc1)C(=O)N[C@@H](C(=O)OCC)c1ccccc1`, the Potency [4] is reported as “inactive”, the Potency [2] is reported as 20.9 µM (active) and the Potency [3] is reported as 16.6 µM (active).
For `Cc1cc(OCCCS(C)(=O)=O)cc(C)c1-c1cccc(COc2ccc3c(c2)OC[C@H]3CC(=O)O)c1`, the Potency [4] was “inactive” and the Potency [6] was 21.3 µM (active).
